One assay addresses CPEB3. As to the kind of experiment: pooled miR-30 sensor sort-seq; sequence = guide strand. The settings on record: shRNA.
TTTATTGCATGCAGCAACCTGA displayed a sensor-assay potency score (higher = more potent) of -0.657. In the case of TTTGAAAACAAACTATAGCTTG, the sensor-assay potency score (higher = more potent) is -0.549. Same read-out and setting: the same measure for TAGAGTAGCGTTCTACTCGTTC: -0.216; for TATAACATTAACAACTTGGGGG: 0.19; for TTTAATTGATATCCTAGCCTGA: 0.351. On the same count and under the same terms, the same measure for TAATATAACATTAACAACTTGG: 0.134; for TTTTGCTACATCTGCCACCTAC: -0.378. Same read-out and setting: the same measure for TTGAAAACAAACTATAGCTTGA: 0.15. TTGAAGAATATCCTACACCTAG registered a sensor-assay potency score (higher = more potent) of -0.344. For TTGCAGGTCAGAACACCTCTGT, the sensor-assay potency score (higher = more potent) was 0.0399. Same read-out and setting: the same measure for TTCCATCTGCATCTTGTCCGGG: 0.148. Take TAGTCTTGCAATCATTGTGTGT: the sensor-assay potency score (higher = more potent) was -0.635.

A further assay has as its target CPNE5. Described as above. Particulars: shRNA.
In the case of TTCTTCATGACCTCGGTCTTGT, the sensor-assay potency score (higher = more potent) was 0.503.

TAACTGGTGGTGAACTCCCCAA showed a sensor-assay potency score (higher = more potent) of -0.885.

For TTGCATCGTACTGAGTTCGAGA, the sensor-assay potency score (higher = more potent) was -0.62. Still for that read-out and setting: the same measure for TTGGTCTGCGCCATGTCCGAGA: -1.04.
Further: reference of the scale not given here.
